Several values for one entry are separate records, joined by “and”; a condition that tells them apart may be missing. Identical values can stand only once. Records with an inconclusive call do not appear. Unmarked numbers belong to inactive results. Activity calls are given as the source filed them. The call rests on the fitted dose curve; in most records, active means well fitted activation curve with a large enough effect; inconclusive means small, poorly fitted or top-dose-only effect; inactive means no such curve, though single readings can be large or run the other way.

From PubChem BioAssay (NCATS) come the findings set out here.
Potency means the concentration at half of the fitted maximal effect.

The target of the assay is Cellular tumor antigen p53 (Homo sapiens) (UniProt P04637). The assay is described as follows: Primary qHTS for small molecule compounds that upregulate eGFP-tagged delta133p53alpha (in N-terminal) cells. (AID 2060322). Further: nearly all actives have a fitted effect of over 75% in size.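 On activation: cells pre-induced with doxycycline then dosed without doxycycline; series mostly up to about 56 µM; 0% = DMSO vehicle and 100% = reference activator.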 Particulars: NCI-H358 eGFP-delta133p53alpha fluorescence, 24 h; activation: stronger effect = higher value. The gist of the method: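 NCI-H358 cells pre-induced 24 h with 10 ng/ml doxycycline for eGFP-delta133p53alpha, plated dox-free and exposed 24 h at 37C to titrated compounds. Fixed, Hoechst-stained; gated GFP peak intensity by laser scanning cytometry, normalized to DMSO (0%) and 57.5 uM 5-azacytidine (100%).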
Sequence of Cellular tumor antigen p53 (Homo sapiens) (P04637 whole entry, looked up): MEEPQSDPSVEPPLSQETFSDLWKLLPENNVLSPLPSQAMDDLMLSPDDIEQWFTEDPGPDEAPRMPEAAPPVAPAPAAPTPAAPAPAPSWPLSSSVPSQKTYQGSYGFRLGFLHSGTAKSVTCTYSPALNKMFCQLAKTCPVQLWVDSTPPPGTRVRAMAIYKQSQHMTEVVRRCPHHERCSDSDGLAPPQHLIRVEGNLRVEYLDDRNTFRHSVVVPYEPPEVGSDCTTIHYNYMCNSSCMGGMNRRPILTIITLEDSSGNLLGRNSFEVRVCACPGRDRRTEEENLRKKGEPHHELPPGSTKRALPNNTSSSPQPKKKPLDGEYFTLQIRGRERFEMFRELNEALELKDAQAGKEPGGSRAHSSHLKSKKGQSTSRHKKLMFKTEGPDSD
On the technique in general: In qHTS, concentration-response curves come from the screen itself.
On to `Nc1nc(CC(=O)Nc2ccc(CCNCC(O)c3ccccc3)cc2)cs1` (stereo not given), for which the activation was -11%.

As to `COCc1c(Cl)ccc2c1CC[C@H]2c1ncc[nH]1`, the activation is 11%.

In the case of `O=C(Nc1ccc(F)cc1)N1CCc2ccccc2C1c1ccc(C(F)(F)F)cc1` (stereo not given), the activation was 13.4%.

In the case of `NCc1c[nH]c(=S)n1[C@@H]1CCc2c(F)cc(F)cc2C1`, the activation is 0%.

Regarding `Nc1nc2c(c(N3CCNCC3)n1)CCC1=C2[C@@H]2CCCC[C@@H]2O1`, the activation was -18.1%.

`C[C@H](Nc1cc2c(-c3ccc4c(c3)OCO4)noc2cn1)c1ccccc1`: the activation is 4.77%.

As to `COC(=O)C(Cc1ccc(OCCn2c(=O)sc3cc(C(=O)c4ccccc4)ccc32)cc1)C(=O)OC`, the activation is -10.5%.

Take `Cc1nc2n(c(=O)c1CCN1CCC(c3noc4cc(F)ccc34)CC1)CCC[C@H]2O`: the activation is 9.21% and -6.21%.

For the molecule `CCOc1ccc(-n2c([C@@H](C)N(Cc3cccnc3)C(=O)Cc3ccc(OC(F)(F)F)cc3)nc3ncccc3c2=O)cc1`, the Potency was 19 µM (active).

Consider `O=C1N=C(N2CCOCC2)CN1c1ccc(Cl)cc1`, for which the activation is -6.21%.

In the case of `CO[C@@H]1[C@@H](O[C@H]2O[C@@H](C)[C@H](O[C@@H]3C[C@](C)(O)[C@H](O)[C@@H](C)O3)[C@@H](N(C)C)[C@@H]2O)[C@@H](CC=O)C[C@@H](C)[C@@H](O[C@H]2CC[C@H](N(C)C)[C@H](C)O2)/C=C/C=C/C[C@@H](C)OC(=O)C[C@H]1O`, the activation was -1.43%.

Turning to `O=C(Nc1cccnn1)N1CCN(c2nccc(-c3ccc(F)c(F)c3)n2)CC1`, the activation is 0.477%.

Consider `Cn1c(SCC(=O)N2CCC[C@H]2C(=O)Nc2ccccc2-c2ccccc2)nc2ccccc21`, for which the activation is 4.77%.

As to `N[C@@H](CC(=O)Nc1ccc(Oc2cc(F)c(F)cc2Br)cc1)C(=O)O`, the activation was -8.11%.

Regarding `CCC(C)n1cc(C)c2c(C(=O)NCc3c(C)cc(C)[nH]c3=O)cc(-c3ccc(N4CCNCC4)nc3)cc21` (stereo not given), the activation was -3.34%.

In the case of `O=C(NCc1ccccc1)c1ccc2c(=O)n(-c3cccc(C(F)(F)F)c3)c(=S)[nH]c2c1`, the activation is -9.55%.

Regarding `O=C(c1c2ccccc2cc2ccccc12)N1CCC(N2CCC[C@@H](C(=O)N3CCOCC3)C2)CC1`, the activation is -1.91%.

As for `C[C@@H]1C(=O)O[C@H]2[C@@H](O)C34[C@H]5C[C@@H](C(C)(C)C)C36[C@@H](OC(=O)[C@@H]6O)O[C@@]4(C(=O)O5)[C@@]12O` (stereo not given in full), the activation is 5.25%.

As for `CO[C@H]1C=CO[C@@]2(C)Oc3c(C)c(O)c4c(O)c(c5c(c4c3C2=O)NC2(CCN(CC(C)C)CC2)N=5)=NC(=O)C(C)=CC=C[C@H](C)[C@H](O)[C@@H](C)[C@@H](O)[C@@H](C)[C@H](OC(C)=O)[C@H]1C`, the activation was 0.549%.

`Cc1onc(-c2c(Cl)cccc2Cl)c1CC(=O)NCc1ccc(OCC(F)(F)F)nc1`: the activation was -9.07%.

`O=c1cc(N2CCOCC2)nc2c3ccccc3ccn12`: the activation was 6.21%.

Turning to `CCO[C@H]1CN(C2CCC(O)(c3ccc4c(c3)OCO4)CC2)C[C@@H]1NC(=O)CNC(=O)c1cccc(C(F)(F)F)c1` (stereo not given in full), the activation is 10.5%.

Consider `CCCSc1nc(NC2CC2c2ccc(F)c(F)c2)c2nnn(C3CC(OCCO)C(O)C3O)c2n1` (stereo not given), for which the activation is 16.7%.

For the molecule `OCC(Cc1ccccc1)Nc1nc(Oc2ccc3c(c2)CCC3)nc2c1ncn2Cc1ccc(-c2ccccc2)cc1` (stereo not given), the activation is 6.21%.

Take `Cc1cc(-n2c(=O)[nH]c(=O)n(C)c2=O)ccc1Oc1ccc(SC(F)(F)F)cc1`: the activation is -10.5%.

With `C(#Cc1cccc(CN2CCOCC2)c1)CCN1CCCCC1`, the activation is -4.3%.

Consider `CNc1ccc([N+](=O)[O-])cc1-n1cnc(-c2ccc(C(F)(F)F)cc2)c1`, for which the activation was 5.25%.

For `Clc1ccc2c(c1)C1=NCCN1c1c(-c3noc(C4CC4)n3)ncn1-2`, the activation was -0.477%.

In the case of `Cc1onc(-c2ccccc2)c1C(=O)N1CCN(c2ccc([N+](=O)[O-])cc2Cl)CC1`, the activation was -0.477%.

Consider `CC(=O)O[C@]1(C(C)=O)CC[C@H]2[C@@H]3C[C@H](C)C4=CC(=O)C=C[C@]4(C)[C@@]3(F)[C@@H](O)C[C@@]21C`, for which the activation was 1.91%.

Turning to `CC(C)S(=O)(=O)NC[C@H](C)c1ccc(-c2ccc(CCNS(C)(=O)=O)cc2)cc1`, the activation is -5.73%.

Regarding `CC(C)(N)c1ncc(-c2ccc(OC(F)(F)F)cc2)[nH]1`, the activation was -2.86%.

Turning to `CCOC(=O)[C@H](CCc1ccccc1)CC1(C(=O)N[C@H]2CCc3ccccc3N(CC(=O)O)C2=O)CCCC1`, the activation was 6.21%.

Turning to `O=C(NCC1CCN(Cc2cccc(Cl)c2)CC1)[C@@H]1CCCN(c2ncnc3c2nc2n3CCCC2)C1`, the activation was 0%.

For the molecule `COc1cc2c(Nc3cc(F)c(Cl)c(Cl)c3)ncnc2cc1OCC1CCCN(C)CCC1`, the Potency was 23.9 µM (active).

For the molecule `CON(C)C(=O)[C@H](O)[C@H](Cc1ccccc1)NC(=O)c1cc2cc(Cl)ccc2[nH]1`, the activation is -8.59%.

For the molecule `COC1CCN(c2cccc(-c3cc(NC(C)=O)nc(-n4nc(C)cc4C)n3)n2)CC1`, the activation is -8.59%.

For `CC(OC1OCCN(Cc2n[nH]c(=O)[nH]2)C1c1ccc(F)cc1)c1cc(C(F)(F)F)cc(C(F)(F)F)c1` (stereo not given), the activation is 20.5%.

On to `CN(C)C(=O)NC1CCC(CCN2CCN(c3cccc(Cl)c3Cl)CC2)CC1` (stereo not given), for which the activation is -1.91%.

For `CN(C)c1nc(Cc2ccc(NC(=O)c3ccc4ccccc4c3)cc2)nc(Cl)c1CC(=O)O`, the activation was -3.03% and -7.64%.
